Here are results for 5 compounds from PubChem BioAssay.

Experiment [1] can be described thus: small molecules captured by biotinylated probe aFSTL3 – biochemical, small-molecule microarray, fluorescence 635/667, stem cell growth factor project, primary screen (AID 1064).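 Also: measures binding of the biotinylated anti-FSTL3 antibody to printed compounds.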 The settings on record: higher = more signal.
A short description of experiment [2]: binders from COS7 lysate, DM2A8 probe, primary screen, torsin A project, cell lysate, small-molecule microarray, fluorescence 635/667 (AID 1065). The note with it: higher = more signal, COS7 lysate expressing mutant human TOR1A.
Experiment [3] is described as follows: small molecules captured by biotinylated probe aFGF2 – biochemical, small-molecule microarray, fluorescence 635/667, stem cell growth factor project, primary screen (AID 1067).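 Also: measures binding of biotinylated aFGF2 protein to printed compounds on slides; z-score merges feature fluorescence and signal-to-noise across triplicate slides.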 The settings on record: higher = more signal.
A short description of experiment [4]: small molecules captured by biotinylated probe aFGF10 – biochemical, small-molecule microarray, fluorescence 635/667, stem cell growth factor project, primary screen (AID 1071).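 Also: score merges 667 nm spot intensity and signal to noise from triplicate slides.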 The note with it: higher = more signal.
The target in experiment [5] is Neurogenic locus notch homolog protein 2 (Homo sapiens) (UniProt Q04721). Kind of experiment: small molecules binding Notch2 protein – biochemical, small-molecule microarray, 635 nm fluorescence, stem cell growth factors, primary screen (AID 1073). The note with it: higher = more signal.
Experiment [6] addresses Pro-neuregulin-1, membrane-bound isoform (Homo sapiens) (UniProt Q02297). Kind of experiment: small molecules binding neuregulin-1 protein – biochemical, small-molecule microarray, fluorescence 635/667, psychiatric disease protein project, primary screen (AID 1075).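 Also: score combines 667 nm spot fluorescence with signal to noise.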 The settings on record: NRG1 binding, 635 nm fluorescence, higher = more signal.
In experiment [7] the test system is Neuregulin-1 EGF-like domain. Kind of experiment: small molecules binding NRG1 EGF domain – biochemical, small-molecule microarray, 635 nm fluorescence, primary screen (AID 1081).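 Also: binding of the protein to compounds printed on small-molecule microarray slides.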 The note with it: higher = more signal.
Experiment [8] is described as follows: FRG1 expression reporter modulators in myotubes – cell-based, C2C12 myotubes, firefly/Renilla luciferase, luminescence, FRG1 inhibition for FSHD, primary screen (AID 1084). The note with it: FRG1 promoter luciferase, higher = more signal, called active from +8 up or from −8 down.
The nature of experiment [9]: small molecules captured by biotinylated probe aFST – biochemical, small-molecule microarray, fluorescence 635/667, stem cell growth factor project, primary screen (AID 1086).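 Also: score merges 667 nm fluorescence with signal-to-noise of each printed compound spot.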 The settings on record: higher = more signal.
The nature of experiment [10]: binders of probe aHhip on microarray, primary screen, stem cell growth factor project, biochemical, small-molecule microarray, fluorescence 635/667 (AID 1087).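 Also: score merges spot fluorescence at 667nm with spot signal to noise ratio.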 The note with it: higher = more signal.
Experiment [11] deals with PRMT1 (protein arginine N-methyltransferase 1). The experiment is described as follows: small molecules binding arginine methyltransferase PRMT1 – biochemical, small-molecule microarray, 635 nm fluorescence, primary screen (AID 1088).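 Also: binding of Prmt1 protein to compounds spotted on small-molecule microarray slides.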 The settings on record: higher = more signal.
The nature of experiment [12]: growth effects on S. cerevisiae YJM789 – YJM789 clinical isolate, OD600, 24 h, basal, primary screen (AID 1089).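 Also: growth of clinical yeast isolate S. cerevisiae YJM 789 seeded 1000 cells per well; test concentration not given here.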 The settings on record: higher = more signal, called active from +8 up or from −8 down.
Experiment [13] can be described thus: S. pombe growth modifiers, basal conditions – strain 972, OD600, 24 h, no modulator, primary screen (AID 1090).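 Also: basal condition with compound alone and no growth modifier present; test concentration not given here.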 The settings on record: S. pombe 972 growth, higher = more signal, called active from +8 up or from −8 down.
A short description of experiment [14]: budding yeast growth modifiers under rapamycin – strain BY4716, OD600, 96 h, primary screen (AID 1091). Also: test concentration not given here. The settings on record: S. cerevisiae BY4716 + rapamycin, higher = more signal, called active from +8 up or from −8 down.
Experiment [15] has as its target Torsin-1A-interacting protein 2 (Homo sapiens) (UniProt Q8NFQ8). Kind of experiment: small molecules binding lysate-expressed LULL1 – cell lysate, human LULL1 lysate, 635/667 nm fluorescence, primary screen (AID 1092).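 Also: probe is lysate of COS7 cells overexpressing human LULL1; score merges per-feature 667 nm fluorescence with signal-to-noise.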 The settings on record: small-molecule microarray, hLULL1 lysate binding, 635 nm fluorescence; higher = more signal.
Experiment [16] is described as follows: optical density change of DRC41 E. coli – strain DRC41, OD650, 24 h, E. coli filamentation project, primary screen (AID 1093).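 Also: MC1000 strain lacking acrAB efflux and sulA so SOS filamentation is blocked; test concentration not given here.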 The note with it: E. coli DRC41 growth, higher = more signal, called active from +8 up or from −8 down.
Experiment [17] in a line: probe aLefty2 binding to arrayed compounds – biochemical, biotinylated probe, 635/667 nm fluorescence, primary screen (AID 1094).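 Also: score merges spot fluorescence near 667 nm with spot signal-to-noise ratio.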 The note with it: small-molecule microarray, higher = more signal.
The test system of experiment [18] is Noggin (protein binding on small-molecule microarray). The experiment is described as follows: small molecules binding Noggin protein – biochemical, 635/667 nm fluorescence, primary screen (AID 1095).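 Also: score merges 667 nm feature fluorescence with signal to noise over triplicate slides.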 The settings on record: 635 nm fluorescence, higher = more signal.
Experiment [19] addresses Neurogenic locus notch homolog protein 3 (Homo sapiens) (UniProt Q9UM47). Kind of experiment: small molecules binding NOTCH3 protein – biochemical, 635/667 nm fluorescence, primary screen (AID 1096). The note with it: small-molecule microarray, 635 nm fluorescence, higher = more signal.
The nature of experiment [20]: probe aEGFR binding to arrayed compounds – biochemical, biotinylated probe, 635/667 nm fluorescence, primary screen (AID 1097).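 Also: probe is a biotinylated anti-EGFR antibody binding compounds printed on slides; score combines fluorescence near 667 nm and signal to noise of each spot.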 The note with it: small-molecule microarray, higher = more signal.

The structures appear in SMILES notation. Activity calls are given as the source filed them.

Neurogenic locus notch homolog protein 3 (Homo sapiens), sequence (Q9UM47 whole entry, looked up): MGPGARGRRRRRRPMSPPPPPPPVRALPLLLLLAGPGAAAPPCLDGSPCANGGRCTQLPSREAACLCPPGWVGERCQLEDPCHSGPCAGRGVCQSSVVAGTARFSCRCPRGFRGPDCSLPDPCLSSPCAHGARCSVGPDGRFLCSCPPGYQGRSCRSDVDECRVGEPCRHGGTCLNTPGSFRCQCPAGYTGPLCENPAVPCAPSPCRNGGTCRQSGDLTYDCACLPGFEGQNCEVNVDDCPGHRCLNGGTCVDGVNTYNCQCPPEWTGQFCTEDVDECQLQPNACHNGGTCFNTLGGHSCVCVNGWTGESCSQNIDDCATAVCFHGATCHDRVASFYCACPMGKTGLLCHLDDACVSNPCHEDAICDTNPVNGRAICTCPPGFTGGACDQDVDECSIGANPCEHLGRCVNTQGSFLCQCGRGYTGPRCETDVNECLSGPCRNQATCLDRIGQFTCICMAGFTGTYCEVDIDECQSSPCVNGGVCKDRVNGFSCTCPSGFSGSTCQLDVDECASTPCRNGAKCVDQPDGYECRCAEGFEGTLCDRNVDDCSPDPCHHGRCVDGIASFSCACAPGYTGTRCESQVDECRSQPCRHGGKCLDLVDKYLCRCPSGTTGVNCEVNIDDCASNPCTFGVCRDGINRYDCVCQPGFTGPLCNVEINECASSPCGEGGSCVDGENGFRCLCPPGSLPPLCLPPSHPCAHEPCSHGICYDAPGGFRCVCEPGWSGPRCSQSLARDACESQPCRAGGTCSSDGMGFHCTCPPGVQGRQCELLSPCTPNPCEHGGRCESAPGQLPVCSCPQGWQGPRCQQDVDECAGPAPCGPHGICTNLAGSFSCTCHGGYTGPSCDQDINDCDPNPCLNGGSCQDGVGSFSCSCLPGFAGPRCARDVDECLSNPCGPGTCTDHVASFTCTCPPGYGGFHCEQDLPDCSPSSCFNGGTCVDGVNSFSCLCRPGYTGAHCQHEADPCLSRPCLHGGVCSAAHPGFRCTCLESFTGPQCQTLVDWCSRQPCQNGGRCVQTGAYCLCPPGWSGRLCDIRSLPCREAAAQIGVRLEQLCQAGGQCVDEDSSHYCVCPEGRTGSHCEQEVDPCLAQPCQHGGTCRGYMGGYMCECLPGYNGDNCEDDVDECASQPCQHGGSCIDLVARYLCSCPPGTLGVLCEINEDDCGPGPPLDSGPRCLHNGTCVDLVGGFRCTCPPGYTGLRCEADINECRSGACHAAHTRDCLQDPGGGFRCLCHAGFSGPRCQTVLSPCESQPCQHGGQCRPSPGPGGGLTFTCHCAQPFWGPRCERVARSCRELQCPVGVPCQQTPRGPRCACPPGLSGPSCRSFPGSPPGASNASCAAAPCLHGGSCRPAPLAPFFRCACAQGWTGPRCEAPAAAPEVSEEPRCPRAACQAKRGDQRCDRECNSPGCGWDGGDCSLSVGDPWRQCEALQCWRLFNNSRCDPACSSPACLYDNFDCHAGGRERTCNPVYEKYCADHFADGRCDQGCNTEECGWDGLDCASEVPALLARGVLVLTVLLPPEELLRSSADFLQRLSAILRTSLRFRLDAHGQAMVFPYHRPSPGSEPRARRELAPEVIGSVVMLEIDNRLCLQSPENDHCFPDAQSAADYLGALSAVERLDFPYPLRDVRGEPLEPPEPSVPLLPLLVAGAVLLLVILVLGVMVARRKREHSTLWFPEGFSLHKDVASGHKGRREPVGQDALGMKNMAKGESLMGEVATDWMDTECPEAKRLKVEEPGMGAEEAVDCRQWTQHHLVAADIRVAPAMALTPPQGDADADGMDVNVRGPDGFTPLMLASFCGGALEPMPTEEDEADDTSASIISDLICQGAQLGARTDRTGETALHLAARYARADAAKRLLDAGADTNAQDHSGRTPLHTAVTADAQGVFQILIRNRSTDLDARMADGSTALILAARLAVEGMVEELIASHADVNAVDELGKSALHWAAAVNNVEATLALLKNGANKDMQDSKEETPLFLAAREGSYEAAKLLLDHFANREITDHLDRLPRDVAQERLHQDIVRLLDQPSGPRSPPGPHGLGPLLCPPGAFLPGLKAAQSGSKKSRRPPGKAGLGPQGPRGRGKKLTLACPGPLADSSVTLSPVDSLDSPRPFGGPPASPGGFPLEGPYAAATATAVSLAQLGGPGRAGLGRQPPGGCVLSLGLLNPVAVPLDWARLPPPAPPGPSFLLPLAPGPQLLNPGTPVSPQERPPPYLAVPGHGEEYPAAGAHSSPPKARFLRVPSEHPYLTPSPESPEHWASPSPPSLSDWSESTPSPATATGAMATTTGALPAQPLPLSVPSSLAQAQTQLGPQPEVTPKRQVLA
Torsin-1A-interacting protein 2 (Homo sapiens), sequence (Q8NFQ8 whole entry, looked up): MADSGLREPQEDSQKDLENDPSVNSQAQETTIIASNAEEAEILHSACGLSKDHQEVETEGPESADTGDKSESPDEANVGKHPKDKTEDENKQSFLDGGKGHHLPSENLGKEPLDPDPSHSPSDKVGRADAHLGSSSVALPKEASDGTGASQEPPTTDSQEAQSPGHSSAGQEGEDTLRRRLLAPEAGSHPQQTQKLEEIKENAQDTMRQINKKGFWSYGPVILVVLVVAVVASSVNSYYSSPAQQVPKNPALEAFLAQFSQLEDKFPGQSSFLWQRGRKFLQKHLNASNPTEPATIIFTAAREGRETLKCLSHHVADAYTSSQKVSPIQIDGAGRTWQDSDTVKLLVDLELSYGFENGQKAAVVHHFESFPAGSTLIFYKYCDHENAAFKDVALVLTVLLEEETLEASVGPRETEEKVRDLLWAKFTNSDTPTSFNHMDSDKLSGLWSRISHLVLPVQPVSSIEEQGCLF
Pro-neuregulin-1, membrane-bound isoform (Homo sapiens), sequence (Q02297 whole entry, looked up, the tested form may be a part, canonical isoform): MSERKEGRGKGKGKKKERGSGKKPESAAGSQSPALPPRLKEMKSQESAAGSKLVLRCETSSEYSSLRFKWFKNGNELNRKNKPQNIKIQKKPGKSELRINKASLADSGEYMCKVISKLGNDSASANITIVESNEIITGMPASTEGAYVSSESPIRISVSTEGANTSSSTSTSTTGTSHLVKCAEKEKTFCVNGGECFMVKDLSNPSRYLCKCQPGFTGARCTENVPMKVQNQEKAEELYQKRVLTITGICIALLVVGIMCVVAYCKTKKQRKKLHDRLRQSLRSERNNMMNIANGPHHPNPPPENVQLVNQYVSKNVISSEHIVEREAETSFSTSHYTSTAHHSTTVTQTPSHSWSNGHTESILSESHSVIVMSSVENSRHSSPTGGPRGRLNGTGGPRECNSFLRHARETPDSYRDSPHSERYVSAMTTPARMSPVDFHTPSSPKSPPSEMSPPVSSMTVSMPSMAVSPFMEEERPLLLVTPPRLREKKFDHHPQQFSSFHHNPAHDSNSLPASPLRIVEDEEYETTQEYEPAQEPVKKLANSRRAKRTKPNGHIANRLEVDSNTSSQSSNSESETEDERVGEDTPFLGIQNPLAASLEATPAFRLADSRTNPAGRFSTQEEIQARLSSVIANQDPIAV

Turning to `CC[C@@H](O[Si](C#C[Si](C(C)C)(C(C)C)C(C)C)(C(C)C)C(C)C)c1cn([C@H](CO)Cc2ccccc2)nn1`, the composite z-score was -0.48 in [1]; 0.111 in [2]; -0.187 in experiment [3]; 0.686 in [4]; 0.929 in experiment [5]; 0.0252 in experiment [6]. Also, the composite z-score in experiment [7] is 0.846; in experiment [9] it was 0.547; in experiment [10], -0.0994; in experiment [11] it was 1.34; in [15] it was 1.51; in experiment [17] it was -0.232. Further, the composite z-score in [18] was 0.715; in experiment [19], 0.907; in experiment [20] it was -0.0584. Further, the z-score in [8] is 0.355 (inactive); in experiment [12] it was 1.57 (inactive); in experiment [13], 1.22 (inactive); in experiment [14] it was 0.532 (inactive); in experiment [16], 0.598 (inactive).
As to `C=CCN1C(=O)[C@]2(O[C@H](CCO)[C@@H]([Si](C)(C)c3ccc(OC)cc3)[C@@H]2C)c2cc(N3C(=O)c4ccccc4Oc4ccccc43)ccc21`, the composite z-score in experiment [1] was -0.086; in experiment [2], -0.203; in experiment [3], -0.0392; in experiment [4] it was 0.56; in experiment [5], 0.0699; in [6] it was 0.967. The composite z-score in experiment [7] is 1.03; in [9] it was 0.0141; in experiment [10], -0.236; in [11] it was 1.41; in experiment [15], 2.13; in [17] it was -0.0658. Moreover, the composite z-score in experiment [18] is 0.458; in experiment [19], 0.803; in experiment [20] it was -0.115. The z-score in experiment [8] is -1.5 (inactive); in experiment [12], 0.922 (inactive); in experiment [13], 0.729 (inactive); in experiment [14] it was 35.6 (active); in [16] it was 0.77 (inactive).
`C=C[C@H](C)[C@@H](OC(=O)Nc1ccc(SC)cc1)c1ccc(OCCO)cc1`: the composite z-score was 0.169 in experiment [1]; 0.378 in experiment [2]; -0.0408 in experiment [3]; 0.0044 in [4]; -0.421 in [5]; 0.99 in experiment [6]. Further, the composite z-score is 1.26 in [7]; 0.0372 in experiment [9]; -0.264 in experiment [10]; 0.191 in [11]; 1.84 in [15]; -0.0391 in experiment [17]. Besides, the results for the composite z-score in experiment [18], in experiment [19] and in experiment [20] were 1.05, 0.487 and -0.225, respectively. In addition, the z-score in [8] is 5.34 (inactive); in experiment [12], 0.613 (inactive); in experiment [13] it was -0.583 (inactive); in experiment [14], 1.92 (inactive); in [16], 0.441 (inactive).
In the case of `COC(=O)[C@@]1(Cc2ccc(F)cc2)[C@H]2c3cc(C(=O)N4CCCC4)n(CCc4c[nH]c5cc(F)ccc45)c3C[C@H]2CN1C(=O)c1ccccc1`, the composite z-score is 0.198 in [1]; 0.197 in [2]; 0.289 in [3]; 0.634 in experiment [4]; 1.68 in [5]; 2.01 in [6]. Moreover, the composite z-score in experiment [7] came to 1.35; in [9], 1.69; in experiment [10], 0.281; in [11], 0.765; in [15] it was 3.39; in experiment [17], 0.605. Moreover, the composite z-score in experiment [18] was 0.344; in experiment [19], 1.02; in [20], 0.756. The z-score is 0.53 (inactive) in experiment [8]; 0.0277 (inactive) in experiment [12]; 1.24 (inactive) in [13]; 1.94 (inactive) in experiment [14]; -0.167 (inactive) in experiment [16].
As for `CCCCN1CC=CC23O[C@@H]4/C=C\CCC(C)OC(=O)C4[C@H]2C(=O)N(CCO)[C@@H]3C1=O` (stereo not given in full), the composite z-score in experiment [1] was 0.19; in experiment [2] it was 1.97; in experiment [3], -0.117; in experiment [4], -0.206; in experiment [5], -0.722; in experiment [6], 0.19. The composite z-score is 1.12 in [7]; -0.14 in experiment [9]; -0.3 in [10]; -0.314 in experiment [11]; 3.4 in experiment [15]; 0.0469 in experiment [17]. For the same compound, the composite z-score in experiment [18] was -0.19; in [19] it was -0.342; in [20], -0.157. For the same compound, the z-score in experiment [8] was -0.093 (inactive); in [12], -1.64 (inactive); in [13], -1.02 (inactive); in experiment [14], -1.2 (inactive); in [16], 2.26 (inactive).
